# Results published in PubChem BioAssay (NCI).
# About 83,000 compounds went through this panel and 20% of them were active in at least one assay; those are over-represented in the sample as a whole.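 In brief: 96-well plates, 48 h treatment, single concentration, percent growth endpoint.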 Values without a mark were called inactive. Activity calls are given as the source filed them. Rule for the calls: active = growth percent below 10; inactive = the rest.
# System: UACC-257 melanoma
# Assay: NCI-60 one-dose screen, 48 h (100 = growth as untreated, 0 = no growth, -100 = all killed)
# Settings: 10 µM
row,Compound,growth
1,Oc1[nH]c2cc(Cl)ccc2c1/C=c1/ccc2c(c1)N=C(c1cc(F)cc(F)c1)N=2,55.6%
2,CSc1nn(-c2ccccc2)c2ncnc(Oc3ccccc3)c12,107%
3,Cc1cc2c(C)c3cc(C)c(N)cc3nc2cc1N,18.9%
4,CCOC(=O)C1(CC(C)C)CCOC1=O (stereo unspecified),97.7%
5,CCCCCCCCCCCCCCCC(=O)OC1[C@@H](OC(=O)CCCCCCCCCCCCCCC)[C@@H](C(=O)N[C@@H](CCCCN)C(=O)OC)O[C@H]1n1cnc2c(=O)[nH]c(NC(=O)C(C)C)nc21 (stereo partly specified),90.1%
6,COc1cc2cc3c(nc2cc1OC)CCN3Cc1ccc(NC(=O)Nc2cc(C(F)(F)F)cc(C(F)(F)F)c2)cc1,89%
7,COc1cc(Cl)cc(-c2nn(-c3cccc(NC(=O)Nc4cc(C(F)(F)F)cc(C(F)(F)F)c4)c3)cc2-c2ccncc2)c1,-25.6% (active)
8,CCCCCCCC(C)NCCO (stereo unspecified),90.8%
9,COc1cc(-c2nnc(-c3c(-c4ccc(F)cc4)nc4ccccn34)o2)cc(OC)c1OC,92.1%
10,COc1ccc2c(c1)/C(=C\c1c[nH]c3ccc(OC)cc13)C(=O)N2,68.1%
11,COc1ccc(-c2nc3sccn3c2-c2nc3c([nH]2)C(=O)c2ccccc2C3=O)cc1,89.2%
12,Fc1ccc(-c2nnc(-c3c(-c4ccc(F)cc4)nc4ccccn34)o2)cc1,85.1%
13,CCN1CCCC1CNC(=O)c1ncc(-c2ccc(C(F)(F)F)cc2)c(NC2CCCCCC2)n1 (stereo unspecified),-46.2% (active)
14,Cn1c([N+](=O)[O-])cnc1/C=C1\Oc2ccccc2C1=O,-57% (active)
15,COc1ccc(-c2nc3ncccn3c2-c2nnc(-c3ccc(F)cc3)o2)cc1,105%
16,COc1cc(OC)cc(-c2cncn2-c2ccc(-c3nc4cc(OC)cc(OC)c4s3)cc2)c1,82.4%
17,N#Cc1c(C#N)c(SSc2c(C#N)c(C#N)c(N)n2-c2ccccc2)n(-c2ccccc2)c1N,103%

# System: M14 melanoma
# Assay: as above
# Settings: 10 µM
row,Compound,growth
1,Clc1ccc(Nc2ccnc(NCCCNc3ccnc4cc(Cl)ccc34)n2)cc1,-80% (active)
2,Oc1[nH]c2cc(Cl)ccc2c1/C=c1/ccc2c(c1)N=C(c1cc(F)cc(F)c1)N=2,-9.94% (active)
3,CSc1nn(-c2ccccc2)c2ncnc(Oc3ccccc3)c12,102%
4,Cc1cc2c(C)c3cc(C)c(N)cc3nc2cc1N,9.16% (active)
5,CCOC(=O)C1(CC(C)C)CCOC1=O (stereo unspecified),106%
6,COc1ccc(Nc2cc(C)nc(NCCCNc3ccnc4cc(Cl)ccc34)n2)cc1,-81.1% (active)
7,CCCCCCCCCCCCCCCC(=O)OC1[C@@H](OC(=O)CCCCCCCCCCCCCCC)[C@@H](C(=O)N[C@@H](CCCCN)C(=O)OC)O[C@H]1n1cnc2c(=O)[nH]c(NC(=O)C(C)C)nc21 (stereo partly specified),93.7%
8,COc1cc(Nc2ccnc(NCCNc3ccnc4cc(Cl)ccc34)n2)cc(OC)c1,-79.9% (active)
9,Cc1cc(Nc2ccc(Cl)cc2)nc(NCCCNc2ccnc3cc(Cl)ccc23)n1,-87.5% (active)
10,COc1cc2cc3c(nc2cc1OC)CCN3Cc1ccc(NC(=O)Nc2cc(C(F)(F)F)cc(C(F)(F)F)c2)cc1,77.4%
11,CC(C)=CCc1cc(O)cc2c1OC(C=C(C)C)C1=C2C(=O)C2=C(NCCS2(=O)=O)C1=O (stereo unspecified),-87.2% (active)
12,CC(C)=CCc1cc(O)cc2c1OC(C=C(C)C)C1=C2C(=O)C2=C(C1=O)S(=O)(=O)CCN2 (stereo unspecified),27.6%
13,COc1ccc(Nc2ccnc(NCCNc3ccnc4cc(Cl)ccc34)n2)cc1,-16.6% (active)
14,Cc1cc(Cl)nc(N(CCCNc2ccnc3cc(Cl)ccc23)Cc2cccs2)n1,-7.28% (active)
15,COc1cc(Cl)cc(-c2nn(-c3cccc(NC(=O)Nc4cc(C(F)(F)F)cc(C(F)(F)F)c4)c3)cc2-c2ccncc2)c1,1.22% (active)
16,CN(C)CCNC(=O)c1cccn2c(=O)c3cc4ccccc4cc3nc12,-63.7% (active)
17,CC12O[C@H](C[C@@H](O)[C@H]1O)n1c3ccccc3c3c4c(c5c6ccccc6n2c5c31)C(=O)N(CCCN)C4=O,37.1%
18,CCCCCCCC(C)NCCO (stereo unspecified),105%
19,Cc1cc(N(CCCNc2ccnc3cc(Cl)ccc23)Cc2ccc3c(c2)OCO3)nc(N2CCOCC2)n1,-71.1% (active)
